mHTT CaM bind: mHTT-calmodulin interaction abrogation | P42858 | AlphaScreen His-mHTT/GST-CaM binding, luminescence | inhibition, % at 15 µM | 190,000 compounds, 3.6% hits;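 note: 0% = both proteins with DMSO and 100% = one protein alone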
Pf apPOL inh: Pf-apPOL DNA polymerase inhibition | Recombinant Pf-apPOL, molecular beacon fluorescence, 1.5 h | inhibition, % at 10 µM | 210,000 compounds, 0.25% hits | AID 1794808
An asterisk follows results filed as active; / = no result shown. The list is not random: actives were taken first. Their share in the collection is about 3.6%. Cut-off read from the data, not from the text of the source: active = inhibition above about 50%; inactive = the rest.

SMILES	mHTT CaM bind	Pf apPOL inh
Cc1nc2c(C(=O)NCCc3ccccc3)cnn2c(C)c1Cc1ccc(F)cc1	80*	-4
NCCN1C(=O)S/C(=C\c2ccc(F)c(Oc3ccccc3)c2)C1=O	71*	-14
CCOc1ccccc1NC(=O)C(=O)NCc1ccncc1	2	-10
Cc1cc2c(cc(C(=O)NCc3ccccn3)n2CC2CCC2)s1	57*	-2
COc1ccc(C(CC(=O)N2CCCC2)c2c(O)cc(OC)cc2OC)cc1 (centres undefined)	10	1
COc1ccc(C(=O)CC(=O)c2ccccc2)cc1	42	4
Cc1ccc(S(=O)(=O)N=C(Nc2ccccn2)c2ccccc2)cc1	-1	4
COc1ccc(CNc2ccc(F)c(Cl)c2)cc1	-37	13
O=C(Cn1cnc2ccccc2c1=O)NCCOc1ccc(-c2ccccn2)nn1	100*	-6
Cc1c(C(=O)Nc2c3c(nn2-c2ccc([N+](=O)[O-])cc2)CSC3)cccc1[N+](=O)[O-]	3	-6
NC(=O)CSc1cccc2cccnc12	83*	-3
OCCCn1c(-c2ccccc2)csc1=Nc1cccc(Cl)c1	92*	-5
COc1ccc(-c2cccc([C@H]3[C@@H]4C=CCC[C@@]4(C)C(=O)N3Cc3ccccc3)c2)cc1	70*	-8
Cc1ccnc(NC=C2C(=O)OC3(CCCCC3)OC2=O)c1	-5	-6
Cc1ccc(C)c(CN2C(=O)NC3(CCN(C(=O)Cc4ccccc4Cl)CC3)C2=O)c1	7	0
O=C(Nc1ccccc1Cl)c1ccccc1	-12	0
CC(=O)N1CCCC(c2ccnc(Nc3cccc(F)c3)n2)C1 (centres undefined)	32	-2
Cc1ccccc1C=C1Oc2cc(OCC(=O)OC(C)(C)C)ccc2C1=O	-1	8
COc1ccccc1N1CCN(C(=O)c2ccc(CSc3ccccc3)cc2)CC1	68*	-5
C(=C\c1ccccc1)/C1=Nc2ccccc2NC(c2ccccc2)C1 (centres undefined)	81*	-5
CCC(=O)NC(c1ccccc1Cl)c1ccc2cccnc2c1O (centres undefined)	100*	0
O=C(Nc1c2c(nn1-c1cccc(Cl)c1)CSC2)c1ccc([N+](=O)[O-])cc1	5	-1
Cc1ccccc1OCC(=O)N1N=C(c2ccc(Cl)cc2)CC1(O)C(F)(F)F (centres undefined)	96*	4
COc1ccc(Oc2c(C(F)(F)F)oc3cc(O)ccc3c2=O)cc1	2	5
CCOc1ccccc1C(=O)N1CCCC1COc1ccc(C(=O)N2CCCC2)cc1 (centres undefined)	24	6
SMILES	mHTT CaM bind	Pf apPOL inh
CCN(CC)CCNC(=O)c1csc(-c2ccncc2)n1	-3	0
COC(=O)c1ccccc1NC(=O)CSc1nnc(Cc2ccccc2)n1-n1cccc1	-6	3
O=C(NC1CCCCC1)C1CC1(c1ccccc1)c1ccccc1 (centres undefined)	-2	-1
O=C(Nc1cc(-c2ccco2)nn1CCO)c1ccc(S(=O)(=O)N2CCOCC2)cc1	26	8
CC[C@@]1(O)C(=O)OCc2c1cc1n(c2=O)Cc2cc3c(CN(C)C)c(O)ccc3nc2-1	/	84*
CCn1c(/C=C/c2ccccc2Cl)nc2ccccc2c1=O	-1	-8
COc1ccccc1-c1cnn2c(C)cc(C)nc12	-15	-2
O=C(CC1(O)C(=O)N(Cc2ccc(Cl)cc2)c2ccccc21)c1cccnc1 (centres undefined)	25	-2
CCOc1cc(/C=C2\C(=O)NN(c3ccc(C)c(Cl)c3)C2=O)cc(Cl)c1OCC	41	-11
COc1cccc(C2C3=C(Nc4ncnn42)c2ccccc2OC3c2cccc(F)c2)c1 (centres undefined)	37	-4
COc1cccc(C2=N/C(=C\c3ccco3)C(=O)O2)c1	4	61*
O=C(Nc1ccccc1-c1nc2ccccc2[nH]1)c1ccccc1F	34	5
O=c1c2ccc(F)cc2ncn1C1CCN(S(=O)(=O)c2cccc(F)c2)CC1	1	-4
COC(=O)CN1C(=O)C(=Cc2ccc(O)c(OC)c2)SC1=S	58*	-18
O=C(CSC1=NCCS1)Nc1ccc(Cl)cn1	0	-3
Cc1ccc(O)c(N=Cc2cc(I)ccc2O)c1	63*	5
O=C(Nc1c(F)cccc1F)N1CCc2[nH]cnc2C1c1ccccn1 (centres undefined)	56*	-8
O=C1NC(c2ccccc2[N+](=O)[O-])Nc2sc3c(c21)CCCC3 (centres undefined)	58*	0
COc1ccc(C2CC(c3cccc(Br)c3)Nc3ncnn32)c(OC)c1OC (centres undefined)	60*	-4
O=C(NCCC1=CCCCC1)C(=O)Nc1cc2c3c(c1)CCC(=O)N3CCC2	-17	-3
Cc1ccc(CNC(=O)C2(O)c3cc(Br)ccc3NC(=O)N2c2ccccc2)cc1 (centres undefined)	9	5
Cn1cnc2ccc(-c3noc(CCc4c[nH]c5ccccc45)n3)cc21	76*	-3
Nc1ccc(Br)cc1C(NCC(=O)O)c1ccccc1Cl (centres undefined)	32	-6
O=C(NCC1CCN(c2cc(-c3ccccn3)[nH]n2)CC1)c1ccc(F)cc1	35	-5
Cc1ccc(N=Cc2cc(Cl)cc([N+](=O)[O-])c2O)c(O)c1	56*	-4
SMILES	mHTT CaM bind	Pf apPOL inh
COc1ccc(CNCc2cc3c(cc2[N+](=O)[O-])OCO3)cc1	9	-9
COc1ccc(CNC(=O)[C@@H]2CC=C[C@@H]3CCN(Cc4ccccc4)C(=O)[C@@H]32)cc1	5	0
c1ccc(Cc2nc(N3CCOCC3)c3c4c(sc3n2)CCCC4)cc1	-34	0
CCC1=NN(C(=O)COc2ccc(Cl)c(C)c2)C(O)(C(F)(F)F)C1 (centres undefined)	94*	-16
COc1ccc(-c2cc3nc4c(c(=O)n3[nH]2)CN(C(C)=O)CC4)cc1	2	5
Cc1csc(SCc2cc(=O)c(OC(=O)c3cccc([N+](=O)[O-])c3)co2)n1	2	13
O=C1CC(c2cccs2)CC(O)=C1C=NCCN1CCNCC1 (centres undefined)	0	10
CC(=O)N1CCc2c(sc(NC(=O)c3sc4ccccc4c3Cl)c2C#N)C1	61*	-23
COc1cccc(C(=O)NCCCc2ccc(N(C)C)cc2)c1OC	21	5
CCc1ccc(NC(=O)N2CCC(n3c(-c4ccco4)nc4cccnc43)C2)cc1 (centres undefined)	51*	0
c1ccc(C2CCC(N3CCN(Cc4cccnc4)CC3)CC2)cc1 (centres undefined)	-1	18
CS(=O)(=O)N1CCC(C(=O)N2CCC(c3nnc(-c4ccc(F)cc4)o3)CC2)CC1	-10	-4
O=C(c1ccc(Sc2cccc(Cl)c2)c([N+](=O)[O-])c1)N1CCN(c2ccccn2)CC1	20	-7
COc1ccc(Cn2cnc3ccccc32)cc1OC	1	8
O=[N+]([O-])c1cc(C=Nc2c(-c3ccco3)nc3ccccn23)ccc1Br	18	-1
Cn1cnc2ccc(-c3noc(Cc4cccs4)n3)cc21	9	0

From PubChem BioAssay
